The source made the active and inactive calls.
How the values were obtained:
[1] = test system: PRMT1 (protein arginine N-methyltransferase 1); test: PRMT1 binders on small-molecule microarrays, primary screen, biochemical, small-molecule microarray, 635 nm fluorescence (AID 1088); conditions: small-molecule microarray binding, higher = more signal;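 further: binding of Prmt1 protein to compounds spotted on small-molecule microarray slides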
[2] = yeast growth modulation, basal conditions, primary screen, YJM789 clinical isolate, OD600, 24 h (AID 1089);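 further: growth of clinical yeast isolate S. cerevisiae YJM 789 seeded 1000 cells per well; test concentration not given here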; conditions: S. cerevisiae YJM789 growth, higher = more signal, called active from +8 up or from −8 down
[3] = fission yeast growth modulation, primary screen, strain 972, OD600, 24 h, no modulator (AID 1090);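 further: basal condition with compound alone and no growth modifier present; test concentration not given here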; conditions: S. pombe 972 growth, higher = more signal, called active from +8 up or from −8 down
[4] = S. cerevisiae growth modulation with rapamycin, primary screen, strain BY4716, OD600, 96 h (AID 1091); conditions: higher = more signal, called active from +8 up or from −8 down; further: test concentration not given here
[5] = molecular target: Torsin-1A-interacting protein 2 (Homo sapiens) (UniProt Q8NFQ8); test: LULL1 binders on small-molecule microarray, primary screen, cell lysate, human LULL1 lysate, 635/667 nm fluorescence (AID 1092); conditions: hLULL1 lysate binding, 635 nm fluorescence, higher = more signal;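 further: probe is lysate of COS7 cells overexpressing human LULL1; score merges per-feature 667 nm fluorescence with signal-to-noise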
[6] = E. coli growth modulation, two-sided OD650, primary screen, E. coli filamentation project, strain DRC41, 24 h (AID 1093); conditions: OD650, 24 h, higher = more signal, called active from +8 up or from −8 down;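 further: MC1000 strain lacking acrAB efflux and sulA so SOS filamentation is blocked; test concentration not given here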
[7] = small-molecule microarray binders of probe aLefty2, primary screen, biochemical, biotinylated probe, 635/667 nm fluorescence (AID 1094); conditions: higher = more signal;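 further: score merges spot fluorescence near 667 nm with spot signal-to-noise ratio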
[8] = test system: Noggin (protein binding on small-molecule microarray); test: Noggin binders on small-molecule microarray, primary screen, biochemical, 635/667 nm fluorescence (AID 1095); conditions: 635 nm fluorescence, higher = more signal;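 further: score merges 667 nm feature fluorescence with signal to noise over triplicate slides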
[9] = molecular target: Neurogenic locus notch homolog protein 3 (Homo sapiens) (UniProt Q9UM47); test: NOTCH3 binders on small-molecule microarray, primary screen, biochemical, 635/667 nm fluorescence (AID 1096); conditions: NOTCH3 binding, 635 nm fluorescence, higher = more signal
[10] = small-molecule microarray binders of probe aEGFR, primary screen, biochemical, biotinylated probe, 635/667 nm fluorescence (AID 1097); conditions: higher = more signal;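 further: probe is a biotinylated anti-EGFR antibody binding compounds printed on slides; score combines fluorescence near 667 nm and signal to noise of each spot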
[11] = test system: Plasmodium falciparum Sir2 (PF13_0152, Sir2A); test: pfSir2 binders on small-molecule microarrays, primary screen, biochemical, small-molecule microarray, 635 nm fluorescence (AID 1098); conditions: small-molecule microarray binding, fluorescence 635 nm; higher = more signal;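 further: score merges spot fluorescence intensity with its signal-to-noise ratio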
[12] = small-molecule microarray binders of probe aDKK1, primary screen, biochemical, biotinylated probe, 635/667 nm fluorescence (AID 1099); conditions: higher = more signal;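 further: score merges 667nm spot fluorescence with signal to noise across triplicate slides; reference of the scale not given here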
[13] = small-molecule microarray binders of probe aCHRDL2, primary screen, biochemical, biotinylated probe, 635/667 nm fluorescence (AID 1100); conditions: higher = more signal
[14] = splicing luciferase reporter signal modulators, primary screen, spliceosome inhibition project, cell-based, HEK293, splice +/- reporter (AID 1101); conditions: luminescence, 24 h, higher = more signal, called active from +8 up or from −8 down;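 further: HEK293 cells carrying a splicing-competent luciferase reporter gene; test concentration not given here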
[15] = molecular target: Fibroblast growth factor 10 (Homo sapiens) (UniProt O15520); test: FGF10 binders on small-molecule microarrays, primary screen, biochemical, small-molecule microarray, 635 nm fluorescence (AID 1102); conditions: FGF10 binding, fluorescence 635 nm, higher = more signal
[16] = test system: glycogen synthase kinase-3 (GSK3A per assay name; protocol says GSK3B); test: GSK3 binders on small-molecule microarrays, primary screen, biochemical, small-molecule microarray, 635 nm fluorescence, GSK3A (AID 1103); conditions: small-molecule microarray binding, fluorescence 635 nm; higher = more signal; further: the record names both GSK3A and GSK3B
[17] = molecular target: Epidermal growth factor receptor (Homo sapiens) (UniProt P00533); test: EGFR binders on small-molecule microarrays, primary screen, biochemical, small-molecule microarray, 635 nm fluorescence (AID 1104); conditions: EGFR binding, higher = more signal;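 further: score merges 667 nm emission intensity with spot signal to noise over triplicate slides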
[18] = molecular target: Follistatin-related protein 3 (Homo sapiens) (UniProt O95633); test: FSTL3 binders on small-molecule microarrays, primary screen, biochemical, small-molecule microarray, 635 nm fluorescence (AID 1105); conditions: FSTL3 binding, higher = more signal;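 further: score merges emission near 667 nm and signal to noise per printed spot across three slides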
[19] = molecular target: Dickkopf-related protein 1 (Homo sapiens) (UniProt O94907); test: DKK1 binders on small-molecule microarrays, primary screen, biochemical, small-molecule microarray, 635 nm fluorescence scan (AID 1106); conditions: DKK1 binding, higher = more signal;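 further: score merges emission near 667 nm with signal to noise over three replicate slides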
[20] = test system: Inhibin beta A chain (activin A); test: INHBA (activin A) binders on microarrays, primary screen, biochemical, small-molecule microarray, 635 nm fluorescence scan (AID 1107); conditions: small-molecule microarray binding, higher = more signal;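 further: mouse activin A protein probed at 4.33 µg/mL on printed slides; score merges bound-protein fluorescence near 667 nm with spot signal-to-noise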

Sequence of Torsin-1A-interacting protein 2 (Homo sapiens) (Q8NFQ8 whole entry, looked up): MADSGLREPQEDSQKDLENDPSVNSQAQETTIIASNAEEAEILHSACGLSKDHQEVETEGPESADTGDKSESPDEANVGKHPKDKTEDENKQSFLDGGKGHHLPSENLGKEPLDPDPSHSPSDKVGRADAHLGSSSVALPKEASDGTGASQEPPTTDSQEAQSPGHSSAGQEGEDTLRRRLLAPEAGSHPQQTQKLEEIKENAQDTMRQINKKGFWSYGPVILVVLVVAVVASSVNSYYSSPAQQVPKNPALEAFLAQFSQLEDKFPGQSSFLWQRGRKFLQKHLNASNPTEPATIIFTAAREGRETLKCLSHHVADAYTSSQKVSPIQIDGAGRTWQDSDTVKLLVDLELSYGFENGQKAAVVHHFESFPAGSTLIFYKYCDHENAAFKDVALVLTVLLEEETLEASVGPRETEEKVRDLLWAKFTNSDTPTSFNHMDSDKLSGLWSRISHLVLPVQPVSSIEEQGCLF
Sequence of Follistatin-related protein 3 (Homo sapiens) (O95633 whole entry, looked up): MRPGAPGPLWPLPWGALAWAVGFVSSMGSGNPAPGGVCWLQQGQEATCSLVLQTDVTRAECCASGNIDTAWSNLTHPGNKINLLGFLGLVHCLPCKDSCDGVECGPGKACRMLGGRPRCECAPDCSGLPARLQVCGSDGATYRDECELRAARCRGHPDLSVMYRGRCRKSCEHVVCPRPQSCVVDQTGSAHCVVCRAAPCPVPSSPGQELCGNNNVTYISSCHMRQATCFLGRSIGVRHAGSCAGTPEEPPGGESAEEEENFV
Sequence of Dickkopf-related protein 1 (Homo sapiens) (O94907 whole entry, looked up): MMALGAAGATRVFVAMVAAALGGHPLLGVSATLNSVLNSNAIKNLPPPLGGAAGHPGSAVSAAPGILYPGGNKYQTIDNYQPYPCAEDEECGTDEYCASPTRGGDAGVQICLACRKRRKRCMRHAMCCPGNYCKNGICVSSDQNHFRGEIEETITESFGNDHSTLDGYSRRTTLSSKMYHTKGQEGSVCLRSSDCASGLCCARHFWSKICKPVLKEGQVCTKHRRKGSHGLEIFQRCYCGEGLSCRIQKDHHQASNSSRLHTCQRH
Sequence of Neurogenic locus notch homolog protein 3 (Homo sapiens) (Q9UM47 whole entry, looked up): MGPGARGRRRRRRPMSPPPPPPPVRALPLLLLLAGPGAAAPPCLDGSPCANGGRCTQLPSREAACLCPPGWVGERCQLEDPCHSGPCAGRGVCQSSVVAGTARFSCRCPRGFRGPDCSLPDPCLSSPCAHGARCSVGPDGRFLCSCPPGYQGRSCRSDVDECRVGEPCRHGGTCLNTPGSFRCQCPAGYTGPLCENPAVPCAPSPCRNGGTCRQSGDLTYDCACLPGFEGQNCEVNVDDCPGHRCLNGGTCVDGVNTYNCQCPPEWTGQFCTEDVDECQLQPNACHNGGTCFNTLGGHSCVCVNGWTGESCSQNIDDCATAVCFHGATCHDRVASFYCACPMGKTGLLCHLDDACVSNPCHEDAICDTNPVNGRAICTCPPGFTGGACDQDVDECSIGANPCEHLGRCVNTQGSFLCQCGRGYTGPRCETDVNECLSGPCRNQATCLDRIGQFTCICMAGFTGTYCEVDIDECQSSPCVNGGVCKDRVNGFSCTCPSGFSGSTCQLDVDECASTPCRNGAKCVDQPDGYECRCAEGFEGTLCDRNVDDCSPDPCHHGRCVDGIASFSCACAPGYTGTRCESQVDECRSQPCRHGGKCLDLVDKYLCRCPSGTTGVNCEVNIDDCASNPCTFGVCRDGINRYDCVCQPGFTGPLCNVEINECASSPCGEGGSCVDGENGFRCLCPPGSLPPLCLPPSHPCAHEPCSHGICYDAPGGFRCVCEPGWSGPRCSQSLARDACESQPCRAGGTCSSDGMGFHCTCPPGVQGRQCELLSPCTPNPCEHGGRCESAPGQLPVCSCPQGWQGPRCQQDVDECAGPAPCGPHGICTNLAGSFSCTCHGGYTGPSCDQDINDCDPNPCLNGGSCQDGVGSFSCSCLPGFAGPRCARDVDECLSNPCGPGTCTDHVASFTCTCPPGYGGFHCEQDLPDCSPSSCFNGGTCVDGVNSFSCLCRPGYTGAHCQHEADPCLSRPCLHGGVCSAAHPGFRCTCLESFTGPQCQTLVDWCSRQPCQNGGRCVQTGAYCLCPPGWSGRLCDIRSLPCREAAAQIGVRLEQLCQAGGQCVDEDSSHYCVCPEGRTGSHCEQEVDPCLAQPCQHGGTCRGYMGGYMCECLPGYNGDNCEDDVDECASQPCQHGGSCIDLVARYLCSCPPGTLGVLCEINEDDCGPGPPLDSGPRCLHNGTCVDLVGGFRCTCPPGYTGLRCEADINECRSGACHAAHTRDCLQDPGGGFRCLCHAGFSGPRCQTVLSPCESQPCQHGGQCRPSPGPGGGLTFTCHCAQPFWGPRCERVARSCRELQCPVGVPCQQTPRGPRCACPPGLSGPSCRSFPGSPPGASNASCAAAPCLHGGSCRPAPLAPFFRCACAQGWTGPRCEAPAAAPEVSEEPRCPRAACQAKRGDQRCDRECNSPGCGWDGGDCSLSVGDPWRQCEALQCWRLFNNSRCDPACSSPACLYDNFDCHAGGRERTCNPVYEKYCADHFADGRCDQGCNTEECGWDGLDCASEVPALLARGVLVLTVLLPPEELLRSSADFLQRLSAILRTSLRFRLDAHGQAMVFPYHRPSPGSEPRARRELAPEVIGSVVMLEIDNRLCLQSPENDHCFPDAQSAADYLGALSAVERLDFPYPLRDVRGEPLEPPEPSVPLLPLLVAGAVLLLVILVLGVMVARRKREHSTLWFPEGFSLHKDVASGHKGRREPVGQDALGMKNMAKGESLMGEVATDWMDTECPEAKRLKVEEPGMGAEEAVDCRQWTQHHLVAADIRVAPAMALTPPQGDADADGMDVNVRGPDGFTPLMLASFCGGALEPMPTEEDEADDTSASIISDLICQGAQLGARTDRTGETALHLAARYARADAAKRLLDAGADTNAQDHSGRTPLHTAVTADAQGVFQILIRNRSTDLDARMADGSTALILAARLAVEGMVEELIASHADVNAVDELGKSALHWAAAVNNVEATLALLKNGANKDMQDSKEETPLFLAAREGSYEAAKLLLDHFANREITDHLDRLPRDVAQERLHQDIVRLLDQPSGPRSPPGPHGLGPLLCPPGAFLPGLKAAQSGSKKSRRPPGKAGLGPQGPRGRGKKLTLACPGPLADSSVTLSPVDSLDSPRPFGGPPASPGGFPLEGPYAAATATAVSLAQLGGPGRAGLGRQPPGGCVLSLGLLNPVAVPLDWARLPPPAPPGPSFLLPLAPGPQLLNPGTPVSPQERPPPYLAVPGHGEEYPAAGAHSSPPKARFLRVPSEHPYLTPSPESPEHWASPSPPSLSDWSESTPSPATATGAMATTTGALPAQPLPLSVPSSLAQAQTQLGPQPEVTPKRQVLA
Sequence of Fibroblast growth factor 10 (Homo sapiens) (O15520 whole entry, looked up): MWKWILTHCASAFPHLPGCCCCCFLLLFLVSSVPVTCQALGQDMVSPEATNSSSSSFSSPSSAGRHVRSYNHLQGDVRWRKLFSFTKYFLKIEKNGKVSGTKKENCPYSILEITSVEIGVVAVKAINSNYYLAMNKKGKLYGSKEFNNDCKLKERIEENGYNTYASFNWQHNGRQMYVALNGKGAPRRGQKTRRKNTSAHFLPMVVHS
Sequence of Epidermal growth factor receptor (Homo sapiens) (P00533 whole entry, looked up): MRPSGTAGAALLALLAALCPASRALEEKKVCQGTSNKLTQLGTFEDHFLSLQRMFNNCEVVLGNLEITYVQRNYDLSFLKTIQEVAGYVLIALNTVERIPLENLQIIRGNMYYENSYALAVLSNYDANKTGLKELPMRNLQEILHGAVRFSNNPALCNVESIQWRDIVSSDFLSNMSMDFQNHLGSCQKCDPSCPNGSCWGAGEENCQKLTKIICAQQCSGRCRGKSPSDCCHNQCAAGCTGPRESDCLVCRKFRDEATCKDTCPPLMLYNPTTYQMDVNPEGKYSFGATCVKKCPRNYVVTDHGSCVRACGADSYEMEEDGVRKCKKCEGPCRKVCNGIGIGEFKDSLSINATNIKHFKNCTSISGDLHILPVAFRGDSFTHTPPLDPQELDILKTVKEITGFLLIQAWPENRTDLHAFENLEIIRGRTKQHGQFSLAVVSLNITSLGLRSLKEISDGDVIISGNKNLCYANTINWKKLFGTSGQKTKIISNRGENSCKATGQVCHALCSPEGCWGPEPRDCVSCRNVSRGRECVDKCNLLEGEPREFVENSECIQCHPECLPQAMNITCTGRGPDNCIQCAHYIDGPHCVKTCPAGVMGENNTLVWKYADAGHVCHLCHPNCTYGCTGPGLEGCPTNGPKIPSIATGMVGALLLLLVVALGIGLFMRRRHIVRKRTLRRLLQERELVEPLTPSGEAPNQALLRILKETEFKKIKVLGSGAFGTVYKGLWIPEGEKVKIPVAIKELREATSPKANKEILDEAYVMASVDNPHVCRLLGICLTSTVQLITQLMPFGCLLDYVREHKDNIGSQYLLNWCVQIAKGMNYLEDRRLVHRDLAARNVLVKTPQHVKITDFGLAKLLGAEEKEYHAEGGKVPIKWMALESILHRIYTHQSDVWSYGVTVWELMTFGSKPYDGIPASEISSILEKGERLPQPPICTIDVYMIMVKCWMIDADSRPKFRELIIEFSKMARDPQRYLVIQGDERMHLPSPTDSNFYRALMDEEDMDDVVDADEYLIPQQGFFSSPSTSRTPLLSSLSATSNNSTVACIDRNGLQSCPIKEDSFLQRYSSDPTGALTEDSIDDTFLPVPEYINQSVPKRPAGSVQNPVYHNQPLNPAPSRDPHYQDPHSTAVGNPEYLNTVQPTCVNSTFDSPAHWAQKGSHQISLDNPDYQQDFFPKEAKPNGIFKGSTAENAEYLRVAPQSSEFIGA

| SMILES | composite z-score [1] | z-score [2] | z-score [3] | z-score [4] | composite z-score [5] | z-score [6] | composite z-score [7] | composite z-score [8] | composite z-score [9] | composite z-score [10] | composite z-score [11] | composite z-score [12] | composite z-score [13] | z-score [14] | composite z-score [15] | composite z-score [16] | composite z-score [17] | composite z-score [18] | composite z-score [19] | composite z-score [20] |
| --- | --- | --- | --- | --- | --- | --- | --- | --- | --- | --- | --- | --- | --- | --- | --- | --- | --- | --- | --- | --- |
| COc1ccc(C(=O)Nc2cccc(CN3C(=O)[C@@]4(O[C@@H](CC(=O)N5Cc6ccccc6C[C@H]5CO)[C@H]([Si](C)(C)c5ccc(OC)cc5)[C@H]4C)c4ccccc43)c2)cc1 | 1.55 | -1.26 (inactive) | 0.166 (inactive) | 1.22 (inactive) | 1.71 | -0.209 (inactive) | 0.0327 | 1.25 | 0.893 | 0.0276 | 1.42 | -0.287 | -0.0642 | -1.14 (inactive) | 0.639 | 0.363 | 0.978 | 1.24 | 1.11 | 0.551 |
| Cc1cccc(/C=C/C=O)c1 | 0.425 | 0.897 (inactive) | -4.56 (inactive) | -0.104 (inactive) | 1.54 | -0.0384 (inactive) | -0.186 | 0.0535 | -0.136 | -0.246 | 0 | -0.101 | 0.558 | 0.465 (inactive) | -0.0736 | -0.0687 | -0.391 | 0.119 | -0.214 | 0.561 |
| CCCNC(=O)[C@@]1(C)c2ccccc2C(=O)N(Cc2cc(C(F)(F)F)cc(C(F)(F)F)c2)[C@H]1c1ccc(CO)cc1 | 1.43 | 0.0841 (inactive) | -0.25 (inactive) | -0.49 (inactive) | 2.59 | -0.667 (inactive) | -0.119 | -0.675 | -0.131 | -0.137 | 0.0609 | 0.21 | 0.608 | -0.542 (inactive) | -0.0617 | -0.196 | -0.708 | -0.808 | -0.408 | -0.605 |
| O=C1OCCC/C=C\[C@H]2OC34C=CCN(CCN5CCOCC5)C(=O)[C@H]3N(CCO)C(=O)[C@@H]4C12 (stereo not given in full) | -0.833 | 0.14 (inactive) | 0.774 (inactive) | -0.131 (inactive) | -0.534 | 1 (inactive) | -0.18 | -0.915 | -1.23 | -0.244 | 1.66 | -0.214 | 0.0583 | -1.15 (inactive) | -0.506 | -0.707 | -0.676 | -1.14 | -0.507 | -0.68 |
| O=C1C2C=CC(C(O)c3ccc(B(O)O)cc3)N(Nc3ccc([N+](=O)[O-])cc3)C2C(=O)N1c1ccccc1 (stereo not given) | 1.26 | -26.5 (active) | -16.1 (active) | 0.847 (inactive) | 2.54 | -0.465 (inactive) | 0.143 | 0.288 | 1.03 | 0.105 | 0.76 | 0.627 | 0.642 | 0.98 (inactive) | 1.11 | 1.19 | 0.415 | 0.998 | -0.0757 | 0.0102 |
